# An excerpt weighted towards active compounds, which were near 2.4% of everything screened.
# VLA-4 agonist – allosterically activates the human VLA-4 integrin; Jurkat cells, LDV-FITC binding, flow cytometry; activation, % at 10 µM (by protocol); 24,000 tested, under 10 active;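 active = fluorescent ligand binding to cells raised by more than 40% of the manganese-induced maximum; inconclusive = compound's own fluorescence above 85% of the ligand control signal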;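 also: 0% = ligand binding without compound and 100% = manganese-stimulated maximal binding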
# Target sequence (P13612 whole entry, looked up): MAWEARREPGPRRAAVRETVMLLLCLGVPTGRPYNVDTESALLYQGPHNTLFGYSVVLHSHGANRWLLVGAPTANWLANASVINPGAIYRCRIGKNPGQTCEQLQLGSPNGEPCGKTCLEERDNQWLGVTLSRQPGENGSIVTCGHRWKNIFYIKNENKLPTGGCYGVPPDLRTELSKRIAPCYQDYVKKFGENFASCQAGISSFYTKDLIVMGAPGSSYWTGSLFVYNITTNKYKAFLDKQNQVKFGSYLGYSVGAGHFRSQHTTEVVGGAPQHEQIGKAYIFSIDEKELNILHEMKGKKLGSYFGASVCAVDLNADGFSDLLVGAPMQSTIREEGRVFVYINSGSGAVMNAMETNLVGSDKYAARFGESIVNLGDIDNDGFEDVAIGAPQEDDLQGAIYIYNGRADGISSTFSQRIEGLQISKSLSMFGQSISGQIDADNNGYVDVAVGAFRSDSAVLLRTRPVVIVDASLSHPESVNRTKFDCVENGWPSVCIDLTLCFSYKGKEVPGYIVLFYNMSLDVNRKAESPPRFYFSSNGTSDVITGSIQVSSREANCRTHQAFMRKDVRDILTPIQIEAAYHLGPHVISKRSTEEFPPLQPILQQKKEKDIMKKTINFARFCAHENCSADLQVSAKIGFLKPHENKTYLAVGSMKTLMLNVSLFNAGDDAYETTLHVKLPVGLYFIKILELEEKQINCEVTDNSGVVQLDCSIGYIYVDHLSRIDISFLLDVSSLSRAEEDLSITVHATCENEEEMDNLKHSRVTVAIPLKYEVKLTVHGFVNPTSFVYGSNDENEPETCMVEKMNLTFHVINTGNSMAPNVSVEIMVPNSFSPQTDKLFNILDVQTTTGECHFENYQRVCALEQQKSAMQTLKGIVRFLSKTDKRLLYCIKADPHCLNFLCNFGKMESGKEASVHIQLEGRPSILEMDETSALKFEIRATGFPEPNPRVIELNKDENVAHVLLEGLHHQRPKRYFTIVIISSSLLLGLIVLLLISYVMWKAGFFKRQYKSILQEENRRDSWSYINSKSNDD
# FPRL1 ligand – binds the human formylpeptide receptor-like-1 FPRL1; P25090; AID 441; inhibition, % (test concentration not listed); 24,000 tested, 0.3% active; FPRL1-expressing cells, fluorescent ligand binding inhibition, flow cytometry;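 also: 0% = buffer alone and 100% = receptor blocker peptide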
# LNCaP diff act – activators of LNCaP prostate cell differentiation. flow cytometry side scatter, 4 d. side scatter shift, % at 10 µM. 24,000 tested, 0.56% active. AID 795;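 active = side scatter shift above 30%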;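 also: androgen-responsive LNCaP prostate cancer cells in charcoal-stripped serum medium; percent of cells past a gate set so DMSO wells show 10% shift; higher shift means more granular cells and more differentiation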
# Jurkat autofluor – compound fluoresces in Jurkat cells, VLA-4 screen interference | fluorescence ratio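 (tested at 10 µM compound in the well)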 | 24,000 tested, 0.61% active | compound autofluorescence, flow cytometry; active compounds read high; 1 = vehicle-only cell background;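 active = fluorescence ratio above 2.44, which is 1 plus 3 SD of all ratios; inconclusive = signal too bright to measure linearly, ratio around 10 or more; inactive = fluorescence ratio below 2.44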;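 also: green fluorescence of cells measured with 488 nm excitation and 530 nm emission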
# VLA-4 antagonist – blocks LDV-FITC ligand binding to Mn2+-activated human VLA-4 integrin | inhibition, % at 10 µM (by protocol) | 24,000 tested, 0.2% active | P13612 | Jurkat cells, LDV-FITC binding with Mn2+, flow cytometry; 100% = Mn2+-driven binding gain fully reversed;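 active = inhibition above 50%; inconclusive = compound itself fluorescent, judged against control cell fluorescence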;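 also: 0% = Mn2+ stimulated cells lacking compound and 100% = ligand binding without Mn2+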
# FPR ligand – human FPR ligand, with FPRL1 counter-screen; P21462; FPR-expressing cells, fluorescent ligand binding, flow cytometry; inhibition, % (no concentration beside the values); 24,000 tested, 0.74% active;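 also: 0% = buffer wells and 100% = receptor blocker peptide wells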
# Numbers without * were called inactive; ? = inconclusive; . = not tested or not shown. Rule as the data show it, unless noted: active = inhibition above about 30%; inconclusive = no clear call, values can overlap the other calls; inactive = below that.
SMILES,VLA-4 agonist,FPRL1 ligand,LNCaP diff act,Jurkat autofluor,VLA-4 antagonist,FPR ligand
Cc1ccc(CNC(=O)CCS(=O)(=O)c2cc(Br)cc3c2N(C(=O)C2CC2)CC3)o1,-2.0,1.7,7.0,1.09,0.0,9.9
CC(=O)N1CCc2cc(S(=O)(=O)NCCC3=CCCCC3)ccc21,9.0,-5.4,6.0,1.01,-17.0,0.1
O=C(CCCn1c(=O)c2sccc2n(Cc2ccc(F)cc2)c1=O)NCc1ccco1,7.0,-0.6,16.0,1.04,-11.0,1.2
CC(C)NC(=O)c1ccc(CS(=O)(=O)c2ccc(Br)cc2)o1,1.0,-5.2,6.0,1.03,2.0,-0.4
CCC(=O)N1CCc2cc(S(=O)(=O)CCC(=O)O)ccc21,-1.0,-2.3,10.0,1.04,11.0,0.1
Cc1ccc(/C=c2\s/c(=C(/C#N)C(=O)N3CCCC3)n(Cc3ccco3)c2=O)s1,?,3.9,9.0,1.63,?,16.0
O=c1[nH]c2c(s1)C(c1ccco1)C1C3CCC(C3)C1S2 (stereo unspecified),-4.0,-9.6,20.0,1.6,22.0,-7.4
COC(=O)c1ccc(C(=O)OC)c(NC(=O)c2ocnc2C)c1,6.9,-15.3,4.0,0.94,-14.0,-15.0
CCCCCn1c2nc3ccccc3nc2c2c(=O)n(CC(C)C)cnc21,1.5,1.5,16.0,1.02,1.0,1.3
CCOc1ccc2nc(N3CCC(C(=O)N4CCN(c5ncccn5)CC4)CC3)sc2c1,-7.0,-4.8,11.0,1.12,11.0,1.3
O=C(NCCN1CCOCC1)c1nn2c(c1Cl)NC(c1ccccc1)CC2C(F)(F)F (stereo unspecified),4.0,2.3,11.0,1,-4.0,2.3
Cc1ccc(CCNC(=O)C2CCCN(c3nc4ccccc4o3)C2)cc1 (stereo unspecified),-7.0,3.2,11.0,1.05,18.0,3.5
COc1ccc(S(=O)(=O)NC2CCCCC2)c(C)c1C,4.0,-2.6,7.0,1.01,-15.0,12.4
O=C(O)CCc1cc(I)c(Oc2ccc(O)c(I)c2)c(I)c1,-22.5,-1.7,7.0,1,4.5,17.1
N#CC1=C(N)OC2=C(CCC/C2=C/c2ccoc2)C1c1ccoc1 (stereo unspecified),1.3,3.7,8.0,2.47*,6.5,1.7
Cc1n[nH]c(C)c1S(=O)(=O)N(CC(=O)Nc1ccc2c(c1)OCCO2)c1ccc(C(C)C)cc1,-3.0,-6.1,11.0,1.04,9.0,-1.3
c1ccc2c(c1)nc(Nc1ccc3c(c1)OCO3)c1nnnn12,?,-10.3,14.0,3.23*,?,-12.0
O=c1[nH]c(Nc2ccccc2)cc2ccccc12,?,10.4,7.0,2.86*,?,-5.4
Oc1[nH]c2ccccc2c1/C=N/c1nccs1,?,-12.3,8.0,9.62*,?,-3.6
COC(=O)c1c(-c2cccs2)csc1NC(=O)CN1CCOCC1,-5.5,-5.1,13.0,1.16,6.0,-8.0
CCn1cc(C(=O)NC2CCC(C)CC2)c(=O)c2cc(S(=O)(=O)N3CCCCC3)ccc21 (stereo unspecified),5.0,0.2,3.0,1.03,0.0,32.2*
CCOC(=O)CCCCC(=O)c1[nH]c(=O)[nH]c1CSc1nc2ccccc2[nH]1,1.0,-2.2,12.0,1.03,55.0*,-0.4
CN(C)c1ccc(/C=C/C(O)=C2/C(=O)N(C)C3(C)CC2c2ccccc2O3)cc1 (stereo unspecified),?,-17.5,6.0,6.88*,?,-14.6
COc1ccc(N2CCN(C(=O)C3CCCN(S(=O)(=O)c4cccc5cccnc45)C3)CC2)cc1 (stereo unspecified),1.0,1.7,11.0,1.01,7.0,-11.3
COc1cccc2sc(Nc3nnc(-c4ccccc4Cl)o3)nc12,7.0,.,.,1.01,73.0*,.
SMILES,VLA-4 agonist,FPRL1 ligand,LNCaP diff act,Jurkat autofluor,VLA-4 antagonist,FPR ligand
CC(C)CN(CC(C)C)C(=O)CS(=O)(=O)Cc1ccccc1,3.0,-2.6,14.0,1.04,-8.0,62.6*
COCCN1Cc2cccc(C(=O)NCc3ccc4c(c3)OCO4)c2C1=O,-2.0,32.8*,12.0,1.02,5.0,25.0
CCOC(=O)c1c(C)c(C(=O)Nc2cc(F)ccc2F)c(C)n1C,?,2.8,12.0,1.28,?,4.4
CCNc1c2c3c(cccc3n(C)c1=O)C(=O)c1ccccc1-2,?,?,4.0,9.82*,?,?
COCCCN1C(=O)C(O)=C(C(=O)c2ccco2)C1c1cccc(Br)c1 (stereo unspecified),.,-6.8,.,.,.,70.4*
Cc1nnc(NCc2n[nH]c(=O)c3ccccc23)c2ccccc12,-0.7,0.0,33.0*,1.01,-14.7,7.9
COc1ccc(-c2cc(-c3ccc(F)cc3)nc(N3CCN(C)CC3)n2)cc1,3.0,-1.5,48.0*,0.96,0.0,-0.2
CCCCNC(=O)C(C#N)c1nc2ccccc2nc1N1CCCC1 (stereo unspecified),?,-5.4,14.0,2.5*,?,-13.4
O=C(COc1ccc(S(=O)(=O)NC2CCCCC2)cc1)Nc1ccc2c(c1)OCCO2,-5.0,-4.0,4.0,1.09,3.0,0.0
N#Cc1c(N)n(CCNC(=O)c2cccs2)c2nc3ccccc3nc12,?,-21.5,2.0,5.34*,?,-24.7
CC(=O)Nc1c(O)n(C)c2ccccc12,1.7,1.4,5.0,1.06,-2.0,-2.2
O=C(CN1C(=O)COc2ccccc21)N(Cc1cccnc1)Cc1ccccc1F,-3.3,-1.2,10.0,0.97,-4.3,-3.1
COCc1nnc(NC(=O)c2ccc(S(=O)(=O)N3CCCCCC3)cc2)o1,?,0.8,10.0,2.46*,?,-2.3
CCc1c(C)nc2c(C#N)c(C)[nH]n2c1=O,.,26.8,.,.,.,49.6*
COc1cccc(C2C(C(=O)c3cc4ccccc4o3)=C(O)C(=O)N2c2cc(C)on2)c1OC (stereo unspecified),.,1.8,.,.,.,53.9*
CN(C)CCCNC(CC(=O)Nc1ccc(Cl)cc1)C(=O)O (stereo unspecified),4.0,0.1,3.0,1,-3.0,-5.4
CCN(CC)CCCN1C(=O)C(O)=C(C(C)=O)C1c1ccc(OC)cc1OC (stereo unspecified),9.0,13.7,6.0,0.97,-16.0,9.4
O=C(Cn1cc2c(n1)CCCC2)N1CCCc2ccccc21,6.0,2.4,1.0,0.99,-13.0,-3.7
CC(C)c1ccc(NC(=O)C(c2ccc3c(c2)OCO3)N2CCC3(CC2)OCCO3)cc1 (stereo unspecified),-4.0,-8.0,7.0,1.09,54.0*,10.1
CCOC(=O)c1c(-c2ccc(C)o2)csc1NC(=O)CN1CCN(CC)CC1,-0.5,-2.2,34.0*,1.01,-3.0,-0.1

# From PubChem BioAssay
